From PubChem BioAssay (EPA / NIEHS)
Calls of active or inactive are those of the source. How the source made its calls: active means hit-call score of the fitted dose curve at least 0.9, where 1 is the maximum; inactive means score below 0.9.

experiment: CCTE_Shafer_MEA_acute_cross_correlation_area: CCTE's Neural Acute Assay for Area of Cross Correlation, Shafer Lab (AID 2284024);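 further: curves fitted for loss of cross-correlation area so actives lower synchrony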
Method: CCTE_Shafer_MEA_acute assay is conducted using Axion Biosystems 48 well microelectrode array (MEA) plates and Maestro recording system. Each well of the MEA plate contains a grid of 16 microelectrodes embedded in the culture surface. Electrically active cells, such as neurons, can be cultured over the electrodes, and electrical activity in these cells can be recorded extracellularly. The spontaneous firing of neurons is captured from each electrode on a microsecond timescale providing both temporally and spatially precise data. […] The CCTE_Shafer_MEA_acute assay uses primary cultures of rat cortical neurons. As these cultures mature over time, neural networks develop functional activity and form cohesive networks in which electrical activity can be highly coordinated. Baseline 40-minute recordings are made on days post-plating 13 or 15, followed by a secondary 40-minute recording after chemical exposure.CCTE_Shafer_MEA_acute_cross_correlation_area is a component of the CCTE_Shafer_MEA_acute assay. It measures the area under the well-wide pooled inter-electrode cross-correlation of action potential firing (not normalized to auto-correlations) within a window centered around 0 for the phase lag during a recording in a microelectrode array (MEA) using Axion Biosystems Maestro 768 channel amplifier with the AxIS adaptive spike detector. The recordings before and after chemical treatment are used to calculate a percent change in the cross correlation area in each well.Data from the assay component CCTE_Shafer_MEA_acute_cross_correlation_area was analyzed into 1 assay endpoint. This assay endpoint, CCTE_Shafer_MEA_acute_cross_correlation_area, was analyzed in the negative analysis fitting direction relative to DMSO as the negative control and baseline of activity. Using a type of functional reporter, gain or loss-of-signal activity can be used to understand electrical activity.
Spontaneous activity in the cortical cultures was recorded using an Axion Biosystems Maestro 768 channel amplifier and Axion Integrated Studios (AxIS) v1.8 (or later) software. The amplifier recorded from all channels simultaneously (gain = 1200 x; sampling rate = 12.5 kHz/channel): raw signals were filtered with a Butterworth band-pass filter (300-5000 Hz), which filters out slower local field potentials leaving only fast potentials, i.e., "spikes", arising from extracellular currents associated with action potentials (Pine 2006; Wheeler and Nam 2011). On-line spike detection of filtered signals was conducted with the AxIS adaptive spike detector, using a threshold of 8x the root mean squared (rms) noise on each channel. Any electrodes with rms noise levels greater than 5 uV were grounded (e.g., no data were recorded). Once grounded, an electrode was grounded for the duration of the experiment. All recordings were conducted at 37 C. Wells were deemed usable if on the day of the exposure >/= 10 electrodes were active (defined as >/= 5 spikes/min). On DIV 13 or 15, a minimum of three wells from one cortical culture preparation were treated with each compound (0.03-40 uM). Prior to recording baseline activity, each mwMEA plate was placed in the Maestro at 37 C and allowed to sit for 20 min while firing rates stabilized. Baseline activity (40 min) was recorded before the addition of each compound. An additional 40 min of spontaneous activity was recorded in the presence of each compound. Changes in network parameters relative to baseline were assessed following compound treatment.

outcome, inactive:
Cc1[nH]cnc1C[C@H]1CCc2c(C)c3ccccc3n2C1=O
CCC(C)(C)C(=O)O[C@H]1C[C@@H](C)C=C2C=C[C@H](C)[C@H](CC[C@@H]3C[C@@H](O)CC(=O)O3)[C@H]21
CC[C@H]1CC[C@H](NCc2cc3c(cc2OC)[C@H]2C[C@H]2C(=O)N3C)[C@H](c2ccccc2)N1
CC(C)=CCCC(C)=CC=O
CC[C@H]1OC(=O)[C@H](C)[C@@H](O[C@H]2C[C@@](C)(OC)[C@@H](O)[C@H](C)O2)[C@H](C)[C@@H](O[C@@H]2O[C@H](C)C[C@H](N(C)C)[C@H]2O)[C@](C)(O)C[C@@H](C)C(=O)[C@H](C)[C@@H](O)[C@]1(C)O
On1ccccc1=S
CCCCCCc1ccc(O)cc1O
CCCN(C1CCN(C(=O)C2CCNCC2)CC1)[C@@H]1CCc2ccc(OC)cc2C1
Cn1c(=O)c2c(ncn2C)n(C)c1=O
CCCCC(CC)COC(=O)CCCCCCCCC(=O)OCC(CC)CCCC (stereo not drawn)
COc1ccc2sc(C(=O)Nc3nnn[nH]3)c(OC(C)C)c2c1
O=P(OC(CCl)CCl)(OC(CCl)CCl)OC(CCl)CCl
CCOC(=O)c1ccc(C2CCC(NC[C@H](O)COc3ccc(O)c(NS(C)(=O)=O)c3)CC2)cc1 (stereo partly drawn)
CCCCCCCCCCCCc1ccccc1
Cn1cnc([N+](=O)[O-])c1Sc1ncnc2nc[nH]c12
O=C(O)c1cc(N=Nc2ccc(S(=O)(=O)Nc3ccccn3)cc2)ccc1O
O=C(O)CCN(C1(C(=O)NO)CCCC1)S(=O)(=O)c1ccc(Oc2ccc(F)cc2)cc1

AC50, active:
COc1cccc(-c2ccc(/C=C\CN3CCCCCC3)cc2Cl)c1 3.7 µM
